We go through nine compounds from PubChem BioAssay (NCI).

Holding throughout (assay): NCI-60 one-dose screen, 48 h (100 = growth as untreated, 0 = no growth, -100 = all killed)
One experiment has as its system SR leukemia. The following applies: 10 µM unless noted.
In the next experiment the test system is RPMI-8226 leukemia. To be noted: 10 µM.
For another experiment, the system named is OVCAR-8 ovarian. The following applies: 10 µM unless noted.
Another experiment relates to OVCAR-5 ovarian. To be noted: 10 µM unless noted.
The test system of another experiment is OVCAR-4 ovarian. To be noted: 10 µM unless noted.
Another experiment has as its system SK-OV-3 ovarian. The following applies: 10 µM.
The test system of a further experiment is IGROV1 ovarian. To be noted: 10 µM unless noted.
In a further experiment the test system is OVCAR-3 ovarian. To be noted: 10 µM unless noted.
Another experiment relates to HS 578T breast. The following applies: 10 µM unless noted.
A further experiment deals with NCI/ADR-RES ovarian. The following applies: 10 µM unless noted.
Another experiment concerns T-47D breast. To be noted: 10 µM.
The next experiment has as its system MDA-MB-435 melanoma. The following applies: 10 µM unless noted.
The test system of another experiment is SW-620 colon. The following applies: 10 µM unless noted.
Another experiment relates to MCF7 breast. The following applies: 10 µM unless noted.
Another experiment concerns HCC-2998 colon. To be noted: 10 µM unless noted.
The subject of another experiment is KM12 colon. The following applies: 10 µM unless noted.
The subject of another experiment is BT-549 breast. To be noted: 10 µM unless noted.
A further experiment deals with HCT-116 colon. To be noted: 10 µM unless noted.

About 83,000 compounds went through this panel and 20% of them were active in at least one assay; those are over-represented in the sample as a whole.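 How to read the values: 0–100, growth inhibition (40 = 60% inhibited); 0, no net growth; -100 to 0, cell death (-40 = 40% of starting cells died; -100 = all dead).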 Values without a mark were called inactive. Activity calls are given as the source filed them. How the source made its calls: active means growth percent below 10; inactive means the rest.

As for `CCOC(=O)c1cc2c(n(C)c1=O)-c1cnn(-c3ccc(OC)cc3)c1CC2`, the growth in the experiment with SR leukemia was 87.2%; in the experiment with RPMI-8226 leukemia it was 89.1%; in the experiment with OVCAR-8 ovarian, 93.8%; in the experiment on OVCAR-5 ovarian, 95.2%; in the experiment on OVCAR-4 ovarian it was 106%; in the experiment on SK-OV-3 ovarian, 108%. Moreover, the growth with IGROV1 ovarian is 115%; in the experiment with OVCAR-3 ovarian, 107%; with HS 578T breast, 119%; in the experiment on NCI/ADR-RES ovarian it was 114%; with T-47D breast it was 82.8%; with MDA-MB-435 melanoma, 92.6%. Moreover, the growth in the experiment on SW-620 colon is 119%; in the experiment on MCF7 breast, 97.2%; in the experiment with HCC-2998 colon it was 120%; in the experiment with KM12 colon it was 112%.

With `NC(=O)c1cc(Cl)ccc1NC(=O)COc1ccccc1`, the growth in the experiment with SR leukemia is 23%; with RPMI-8226 leukemia, 44.5%; in the experiment on OVCAR-8 ovarian it was 60.1%; with OVCAR-5 ovarian, 80.5%; with OVCAR-4 ovarian, 101%; in the experiment on SK-OV-3 ovarian it was 62.8%. The growth is 54.5% in the experiment on IGROV1 ovarian; 27.2% in the experiment with OVCAR-3 ovarian; 54.7% with HS 578T breast; 31.4% in the experiment with NCI/ADR-RES ovarian; 43.8% in the experiment with BT-549 breast; -56.9% (active) in the experiment on MDA-MB-435 melanoma. Besides, the growth was 35.3% in the experiment with SW-620 colon; 30.5% in the experiment with MCF7 breast; 31.5% in the experiment on HCT-116 colon; 83.1% with HCC-2998 colon; 38.3% in the experiment on KM12 colon.

`COc1ncc(F)c(OC)n1`: the growth with SR leukemia is 94%; with RPMI-8226 leukemia it was 101%; with OVCAR-8 ovarian, 97.3%; in the experiment with OVCAR-5 ovarian it was 97.9%; in the experiment on OVCAR-4 ovarian it was 90%; in the experiment on SK-OV-3 ovarian it was 97.8%. Moreover, the growth with IGROV1 ovarian is 103%; in the experiment with OVCAR-3 ovarian, 114%; in the experiment on HS 578T breast, 118%; with NCI/ADR-RES ovarian, 105%; with BT-549 breast it was 108%; in the experiment with MDA-MB-435 melanoma, 106%. The growth is 107% in the experiment on SW-620 colon; 96.6% with MCF7 breast; 101% in the experiment on HCT-116 colon; 110% in the experiment with HCC-2998 colon; 105% in the experiment on KM12 colon.

`O=S(=O)(Nc1ncccn1)c1ccc(Nc2ccc3nnc(-c4ccncc4)n3n2)cc1`: the growth in the experiment with SR leukemia was 102%; in the experiment on RPMI-8226 leukemia it was 109%; in the experiment on OVCAR-8 ovarian it was 103%; with OVCAR-5 ovarian it was 94.3%; in the experiment on OVCAR-4 ovarian it was 93.8%; in the experiment with SK-OV-3 ovarian it was 103%. In addition, the growth in the experiment with IGROV1 ovarian was 105%; in the experiment with OVCAR-3 ovarian it was 104%; in the experiment on HS 578T breast, 84.3%; with T-47D breast, 101%; in the experiment on BT-549 breast it was 106%; in the experiment with MDA-MB-435 melanoma it was 108%. Also, the growth in the experiment with SW-620 colon was 93%; in the experiment on MCF7 breast it was 104%; in the experiment with HCT-116 colon it was 108%; with HCC-2998 colon it was 111%; with KM12 colon, 101%.

`CCCCC(CCCC)(S(=O)(=O)CC)S(=O)(=O)CC`: the growth was 92.3% in the experiment on SR leukemia; 90.8% in the experiment with RPMI-8226 leukemia; 102% in the experiment on OVCAR-8 ovarian; 103% in the experiment with OVCAR-5 ovarian; 110% in the experiment on OVCAR-4 ovarian; 105% in the experiment with SK-OV-3 ovarian. In addition, the growth was 104% with IGROV1 ovarian; 105% in the experiment on OVCAR-3 ovarian; 104% in the experiment on HS 578T breast; 102% with NCI/ADR-RES ovarian; 96.6% in the experiment with BT-549 breast; 97.4% in the experiment on MDA-MB-435 melanoma. Besides, the growth in the experiment on SW-620 colon is 102%; with MCF7 breast, 105%; in the experiment on HCT-116 colon, 98.9%; in the experiment on HCC-2998 colon it was 111%; with KM12 colon, 96.7%.

As to `Cc1ccc2c(N/N=C\c3ccco3)cc(C)nc2n1`, the growth is -8.66% (active) with SR leukemia; 64.7% in the experiment on RPMI-8226 leukemia; 69.6% with OVCAR-8 ovarian; 80.4% with OVCAR-5 ovarian; 46.9% in the experiment with OVCAR-4 ovarian; 98.6% in the experiment with SK-OV-3 ovarian. Besides, the growth in the experiment on IGROV1 ovarian is 49%; with OVCAR-3 ovarian, 88%; in the experiment with HS 578T breast, 86.3%; in the experiment with NCI/ADR-RES ovarian, 71.8%; with MDA-MB-435 melanoma it was 36.6%; with SW-620 colon, 39.5%. Besides, the growth in the experiment with MCF7 breast was 71.8%; in the experiment on HCC-2998 colon it was 65.4%; in the experiment with KM12 colon, 74.8%.

Turning to `CCCCNNC(=O)c1ccc(Br)cc1`, the growth in the experiment with SR leukemia was 40.9%; in the experiment with RPMI-8226 leukemia, 17.8%; in the experiment with OVCAR-8 ovarian, 25.8%; in the experiment with OVCAR-5 ovarian, 41.1%; in the experiment with OVCAR-4 ovarian it was 73.9%; in the experiment on SK-OV-3 ovarian, 85%. Also, the growth was 60.1% with IGROV1 ovarian; 68.8% in the experiment with OVCAR-3 ovarian; 56.8% with HS 578T breast; 23.5% in the experiment on NCI/ADR-RES ovarian; 78.7% in the experiment on BT-549 breast; 36.5% with MDA-MB-435 melanoma. In addition, the growth was 32.6% in the experiment on SW-620 colon; 48% in the experiment with MCF7 breast; 19.5% in the experiment with HCT-116 colon; 61.4% in the experiment with HCC-2998 colon; 78.1% in the experiment on KM12 colon.

On to `O=C1/C(=C/c2ccccc2F)CNC/C1=C\c1ccccc1F`, for which the growth was -2.72% (active) with SR leukemia; -27.8% (active) in the experiment on RPMI-8226 leukemia; 2.92% (active) with OVCAR-8 ovarian; -41.3% (active) in the experiment on OVCAR-5 ovarian; 6.6% (active) in the experiment with OVCAR-4 ovarian; -45.1% (active) in the experiment with SK-OV-3 ovarian. In addition, the growth was -6.61% (active) with IGROV1 ovarian; -68.6% (active) in the experiment on OVCAR-3 ovarian; 24.5% in the experiment on HS 578T breast; 10.9% in the experiment on NCI/ADR-RES ovarian; 9.26% (active) in the experiment with T-47D breast; -56.7% (active) in the experiment on MDA-MB-435 melanoma. In addition, the growth with SW-620 colon is -49.8% (active); in the experiment with HCT-116 colon, -81.8% (active); with HCC-2998 colon, -89.2% (active).

As for `O=C1NC(=O)C2(CCCC2C(=O)O)N1` (stereo not drawn), the growth was 90.4% with SR leukemia; 103% in the experiment on RPMI-8226 leukemia; 100% with OVCAR-8 ovarian; 110% in the experiment with OVCAR-5 ovarian; 99.4% with OVCAR-4 ovarian; 119% in the experiment on SK-OV-3 ovarian. Further, the growth in the experiment on IGROV1 ovarian is 131%; in the experiment with OVCAR-3 ovarian it was 120%; in the experiment with HS 578T breast, 115%; in the experiment with NCI/ADR-RES ovarian it was 100%; with BT-549 breast it was 102%; in the experiment on MDA-MB-435 melanoma, 105%. The growth in the experiment on SW-620 colon was 108%; in the experiment on MCF7 breast, 96.2%; in the experiment with HCT-116 colon, 98.4%; in the experiment with HCC-2998 colon, 100%; in the experiment on KM12 colon, 113%.
